aSyn 5UTR act: Activators via SNCA 5'UTR binding, MLPCN | alpha-synuclein 5'UTR reporter, activators screen | activity score, % (tested at 7.5 µM), hits read low | actives 7.1% (n = 300,000) | AID 1814, 2009; in the data active means activity score below about -60%
Numbers without * were called inactive. These entries were drawn from the full list.

SMILES | aSyn 5UTR act
C/C(CC(=O)Nc1ccc2c(c1)OCCO2)=N\NC(=O)C(=O)Nc1ccccc1C | -74*
Cc1c(Cl)cccc1NC(=O)c1cccc(OC(F)F)c1 | -76*
Cc1ccc(NC(=O)c2cncc(Br)c2)c(O)c1 | -196*
Nc1ccc(-c2cc(N)n(-c3ccccc3)n2)cc1 | -104*
N#Cc1ccccc1N/C=C/C(=O)c1ccc(Cl)cc1 | -169*
CC(C)n1cnc2cc(NC(=O)c3ccco3)ccc21 | -71*
Cc1ccnc(NC(=S)NC(=O)/C=C/c2ccccc2)c1 | -68*
O=C(N/N=C/c1cn(-c2cccs2)nc1-c1ccccc1)c1ccccc1Cl | -63*
CCc1cccc2c(=O)c(C(=O)N3CCCCCC3)c[nH]c12 | -78*
CCCCCCCCC[n+]1cccc2c3ccccc3ccc21 | 69
CCc1ccccc1NC(=O)c1cnc2scc(C)n2c1=O | -99*
CC(=O)c1ccc(NC(=S)NNC(=O)c2ccncc2)cc1 | -70*
CC(C)(C)NC(=O)Nc1ccc(Br)cc1 | -138*
COc1cc(N2Cc3ccccc3C2)ccc1C=O | -151*
O=C1OC(c2ccccc2)/C(=C(/O)c2ccccc2)C1=O (stereo not drawn) | -64*
O=C(OCc1ccc(Cl)c(Cl)c1)c1ccc[nH]1 | -82*
COc1ccc(OC)c(C(=O)Nc2ccc3[nH]ccc3c2)c1 | -112*
S=C(Nc1ccc2nsnc2c1)N1CCCC1 | -133*
CC(=O)/C=C/c1ccccc1Oc1c(F)c(F)nc(F)c1F | -94*
Nc1c(C(=O)c2ccccc2)sc2nsc(SCCN3CCOCC3)c12 | -157*
CN(C)C(=O)CSc1nnc(C23CC4CC(CC(C4)C2)C3)o1 | -160*
O=C(Nc1nc(-c2ccc(Cl)cc2)cs1)C1CCCO1 (stereo not drawn) | -90*
CC(=O)c1ccc(NC(=O)CSc2nccn2CCc2ccccc2)cc1 | -128*
Clc1cccc(/C=N/Nc2nc(Cl)nc3ccccc23)c1 | -172*
CCC(C)NC(=O)c1cc(-c2ccc(OC)cc2)on1 (stereo not drawn) | -118*
SMILES | aSyn 5UTR act
O=c1oc2cc(OCc3ccc(F)cc3F)ccc2cc1-c1ccccn1 | -101*
COc1ccc(N/C=C\C(=O)c2ccc(Br)cc2)cc1OC | -108*
CCOC(=O)N1CCN(C(=O)CSCC(=O)Nc2nc(-c3ccc(-c4ccccc4)cc3)cs2)CC1 | -126*
CCN(CC)c1ccc(/C=C2/SC(=O)N(C(C)C)C2=O)o1 | -175*
COc1ccc(C)cc1NS(=O)(=O)c1ccc(-c2cnc(C3CC3)o2)cc1 | 102
O=C(COc1ccccc1)NCCSc1ccccc1 | -99*
Cc1ccccc1-c1nnc(SCc2ccc(F)cc2)o1 | -126*
CC(=O)N1c2ccc(S(=O)(=O)N3CCC(C(=O)NCc4ccccc4Cl)CC3)cc2CC1C (stereo not drawn) | -182*
COc1ccc(C2CC(c3ccc4ccccc4c3OC(C)=O)=NN2C(C)=O)cc1 (stereo not drawn) | -203*
Cc1cc(C)c2nc(N3CCCC(C(=O)NCCN4CCOCC4)C3)sc2c1 (stereo not drawn) | -74*
c1coc(-c2nc(-c3ccncc3)no2)c1 | -122*
O=C(NC(=S)Nc1ccc2c(c1)C(=O)c1ccccc1C2=O)c1ccc(F)cc1 | -141*
C=CCOc1cccc(CNc2cccc(C(=O)O)c2)c1 | -77*
CCOc1ccccc1C(=O)Nc1ccc2nc3n(c(=O)c2c1)CCCCC3 | -77*
Oc1ccc(CN2CCN(c3ccccc3)CC2)c2cccnc12 | 80
c1cc2cc(-c3c(-c4ccc5c(c4)OCO5)noc3-c3ccsc3)ccc2[nH]1 | -81*
C=CCNC(=O)c1c(Br)cnn1-c1ccc(C)cc1 | -88*
Cc1ccc2c(COC(=O)c3ccccc3Cl)cc(=O)oc2c1 | -136*
Cc1ccc(-c2nn(-c3ccccc3)cc2NC(=O)CCl)cc1 | -71*
CSc1ccc(CC(=O)N2CCC(n3nccc3NC(=O)C3CC3)CC2)cc1 | -116*
CC(/C=C/c1ccccc1)=N\Nc1nc(C)cc(C)n1 | -96*
Cc1csc(NC(=O)Cc2c(F)cccc2Cl)n1 | -131*
CCC(C)(C)NC(=O)CCCSc1nc2ccccc2s1 | -154*
CCc1ccc(Nc2n[n+](-c3ccccc3)c(/C=C/c3ccccc3)s2)cc1 | -169*
Cc1ccc(C)c(/C=N/Nc2ccccn2)c1 | -139*
SMILES | aSyn 5UTR act
CCOc1c(OC(C)=O)ccc(/C=C/c2ccc3cccc(OC)c3n2)c1[N+](=O)[O-] | -76*
CCOC(=O)C1=C(COC(=O)c2cccc(N(C)C)c2)NC(=O)NC1C (stereo not drawn) | -136*
COc1ccc(C/C(C)=N/NC(=S)Nc2ccccc2)cc1 | -124*
C/C(=N\NC(=O)C1=NNC(=O)C1C)c1cccs1 (stereo not drawn) | -81*
Cc1cccnc1Nc1nc(-c2ccc(O)c(O)c2)cs1 | -232*
NC(=O)c1cc(Cc2ccccc2)sc1NC(=O)c1ccco1 | -215*
Cc1cc(C(=O)Nc2ccc(Cl)cc2)c(C)n1Cc1cccs1 | -67*
COc1cc(/C=N/NC(=O)c2cc(-c3ccccc3)sc2N)cc(OC)c1OC | -70*
O=C(COC(=O)CCc1nc2ccccc2s1)Nc1nc(-c2ccccc2)cs1 | -84*
C(=N\Nc1nc(-c2ccccc2)cs1)/c1ccco1 | -351*
Cc1cc(/C(N)=N/OC(=O)c2cccc(Cl)c2)no1 | -193*
Cc1nn(C(=O)c2cccs2)c(N)c1-c1ccccc1 | -125*
Cc1nn(-c2nc3ccccc3s2)c(N)c1Sc1ccc(F)cc1 | -212*
O=C(CN1CCCC1)Nc1ccc(-c2nc3cc(NC(=O)CN4CCCC4)ccc3o2)cc1 | -119*
COc1ccc(C2CC(c3ccccc3OC(=O)/C=C/c3ccccc3)=NN2C(C)=O)cc1 (stereo not drawn) | -69*
Cc1cc(NC(=O)c2ccc(F)cc2)no1 | -79*
Cc1ccc(S(=O)(=O)N/N=c2\sc3ccccc3n2C)cc1 | -115*
CCOc1ccc(/C=C/C(=O)CCC(=O)O)cc1 | -79*
Cc1ccccc1-c1noc(-c2ccc(Cl)cc2)n1 | -192*
c1ccc(OCc2nnc(-c3ccccc3)o2)cc1 | -129*
C=C1[C@@H](C)C2[C@H](Cc3ccccc3)NC(=O)[C@]23OC(=O)CC[C@H](O)CCC[C@H](C)C/C=C/[C@H]3[C@@H]1O (stereo partly drawn) | 80
O=C1CC(/C=C/c2ccncc2)=Nc2ccccc2N1 | -65*
CCOC(=O)N/N=C\c1ccc(OC/C=C/c2ccccc2)cc1 | -73*
Cc1cccnc1Nc1nc(-c2ccc(O)cc2)cs1 | -231*
O=C(Nc1ccccc1N1CCCCC1)c1ccc(-c2ccc(Cl)cc2)o1 | 99
SMILES | aSyn 5UTR act
CCNC(=S)Nc1ccc(N2CCCCC2)cc1 | -159*
O=C(NCc1ccccc1)c1cccc(COc2cc(Cl)ccc2Cl)c1 | -143*
CCNC(=O)NC(=O)COC(=O)c1ccccc1SCC(=O)NC(=O)NCC | -122*
Cc1ccc(NC(=O)CNCc2ccccc2Cl)cc1S(=O)(=O)N(C)C | -72*
COc1cc(/C=N/NC(=O)c2cccc([N+](=O)[O-])c2)ccc1OCc1ccccc1 | -135*
O=C(CSc1ccccn1)Nc1ccc2c(c1)C(=O)c1ccccc1C2=O | -68*
Oc1ccc(N=Nc2ccccc2C(F)(F)F)c2cccnc12 | 72
COc1cc(C)nc(N2CCCC(C(=O)NC3CCC(C)CC3)C2)n1 (stereo not drawn) | -146*
CCNC(=O)O/N=C(\C)c1sc(-c2ccccc2)nc1C | -134*
Cc1[nH]n(C2=NCCS2)c(=O)c1N=Nc1cccc(C(F)(F)F)c1 | 67
O=[N+]([O-])c1ccccc1N/N=C/c1cc2ccccc2nc1Cl | -206*

Assay outcomes as filed in PubChem.
